For part of these data: Results with a measured potency or affinity are listed apart.
Key:
Design in all cases: scale not given: direction of the effect not stated beside the values
[1] = molecular target: Protein translocase subunit SecA (Escherichia coli (strain K12)) (UniProt P10408); test: Assay to Identify E. coli SecA ATPase Inhibitors; assay type: functional; conditions: 30 µM
[2] = molecular target: T1, Ubiquitin-activating enzyme e1, putative (Leishmania donovani (strain BPK282A1)) (UniProt E9BSI1); test: Leishmania donovani Ubiquitin Activating Enzyme (LdE1); assay type: functional; conditions: 30 µM
T1 sequence (whole entry): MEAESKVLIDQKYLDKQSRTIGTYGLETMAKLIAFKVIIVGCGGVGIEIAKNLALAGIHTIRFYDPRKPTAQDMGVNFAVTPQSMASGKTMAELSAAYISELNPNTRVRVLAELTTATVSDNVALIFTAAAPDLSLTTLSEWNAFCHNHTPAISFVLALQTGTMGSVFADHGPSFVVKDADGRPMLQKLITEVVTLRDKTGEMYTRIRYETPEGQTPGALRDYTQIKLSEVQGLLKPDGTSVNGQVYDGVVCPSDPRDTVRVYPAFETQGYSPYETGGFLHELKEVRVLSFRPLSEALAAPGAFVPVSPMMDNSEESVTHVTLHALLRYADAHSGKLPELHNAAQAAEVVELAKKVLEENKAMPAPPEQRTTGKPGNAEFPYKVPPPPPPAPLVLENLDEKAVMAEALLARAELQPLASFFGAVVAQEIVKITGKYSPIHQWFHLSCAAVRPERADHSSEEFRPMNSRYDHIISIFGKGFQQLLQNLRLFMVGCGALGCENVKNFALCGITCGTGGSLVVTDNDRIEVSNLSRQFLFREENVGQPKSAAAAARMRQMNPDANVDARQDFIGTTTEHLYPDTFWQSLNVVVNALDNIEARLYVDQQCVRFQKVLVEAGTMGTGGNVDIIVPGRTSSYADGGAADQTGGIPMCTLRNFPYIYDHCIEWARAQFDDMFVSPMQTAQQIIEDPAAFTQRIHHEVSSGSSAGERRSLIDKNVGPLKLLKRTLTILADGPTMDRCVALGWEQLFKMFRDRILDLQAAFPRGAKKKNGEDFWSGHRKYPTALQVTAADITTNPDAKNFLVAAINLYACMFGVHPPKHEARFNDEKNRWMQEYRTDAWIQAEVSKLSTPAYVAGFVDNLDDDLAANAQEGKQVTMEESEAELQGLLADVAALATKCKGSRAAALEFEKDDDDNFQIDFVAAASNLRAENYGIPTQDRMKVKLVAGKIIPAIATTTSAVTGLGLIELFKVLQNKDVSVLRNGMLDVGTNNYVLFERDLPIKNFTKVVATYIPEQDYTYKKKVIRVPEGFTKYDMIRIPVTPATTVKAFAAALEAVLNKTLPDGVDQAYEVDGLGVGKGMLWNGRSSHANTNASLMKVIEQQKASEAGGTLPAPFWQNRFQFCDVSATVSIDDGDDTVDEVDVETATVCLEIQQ

[3] = molecular target: T2, Aspartate--tRNA(Asp/Asn) ligase (Mycobacterium tuberculosis (strain ATCC 25618 / H37Rv)) (UniProt P9WFW3); test: Assay for Asp RNA synthetase-1 from Mycobacterium tuberculosis; assay type: functional; conditions: 30 µM; note: in the data most compounds retested in dose-response had high values
T2 sequence (whole entry): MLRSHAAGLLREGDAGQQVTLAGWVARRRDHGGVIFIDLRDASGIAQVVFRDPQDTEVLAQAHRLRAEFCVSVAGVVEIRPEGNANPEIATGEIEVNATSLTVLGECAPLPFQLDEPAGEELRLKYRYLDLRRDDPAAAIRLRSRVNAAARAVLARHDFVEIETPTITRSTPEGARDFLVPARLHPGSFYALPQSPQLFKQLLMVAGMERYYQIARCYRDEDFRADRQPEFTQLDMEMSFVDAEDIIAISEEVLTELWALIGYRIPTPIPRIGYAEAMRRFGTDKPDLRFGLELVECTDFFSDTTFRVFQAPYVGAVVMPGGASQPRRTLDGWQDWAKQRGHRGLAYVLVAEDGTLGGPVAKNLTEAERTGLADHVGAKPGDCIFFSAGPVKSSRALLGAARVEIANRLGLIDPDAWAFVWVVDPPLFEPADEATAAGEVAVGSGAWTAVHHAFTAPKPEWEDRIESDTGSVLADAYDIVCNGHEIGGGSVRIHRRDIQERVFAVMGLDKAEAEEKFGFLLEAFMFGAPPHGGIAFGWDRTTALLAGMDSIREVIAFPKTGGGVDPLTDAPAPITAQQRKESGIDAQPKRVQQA

[4] = molecular target: AMP-activated protein kinase, AMPK (Homo sapiens) (UniProt P54646+O43741+P54619+Q9UGJ0+Q9Y478+Q13131+Q9UGI9); test: AMP-dependent Kinase enzyme assay. An in vitro enzyme assay that detects ADP turnover that is directly proportional to AMPK activity. This uses naive AMPK that is activated during the assay with MK-8722; assay type: functional; conditions: 30 µM
[5] = molecular target: Sialic acid-binding Ig-like lectin 9 (Homo sapiens) (UniProt Q9Y336); test: Hs-Siglec9 ALPHAscreen SOP 20170721; conditions: 10 µM
[6] = tested on: Trypanosoma cruzi; test: Trypanosoma cruzi phosphomannomutase and mannose-1-phosphate guanylyltransferase assay; assay type: functional; conditions: 10 µM
[7] = molecular target: T3, Arginase-2, mitochondrial (Homo sapiens) (UniProt P78540); test: in vitro enzyme assay to detect the production of urea directly proportional to the activity of Arginase II; assay type: functional; conditions: 33.3 µM; note: in the data most compounds retested in dose-response had high values
T3 sequence (whole entry): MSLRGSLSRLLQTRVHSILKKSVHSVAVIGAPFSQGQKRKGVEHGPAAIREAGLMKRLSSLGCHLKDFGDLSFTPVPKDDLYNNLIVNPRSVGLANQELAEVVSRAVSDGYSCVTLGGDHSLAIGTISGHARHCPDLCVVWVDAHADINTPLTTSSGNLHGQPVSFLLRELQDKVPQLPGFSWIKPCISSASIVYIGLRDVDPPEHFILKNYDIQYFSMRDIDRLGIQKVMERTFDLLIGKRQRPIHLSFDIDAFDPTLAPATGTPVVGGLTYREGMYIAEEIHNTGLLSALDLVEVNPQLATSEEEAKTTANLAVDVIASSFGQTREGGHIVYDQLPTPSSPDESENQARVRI

[8] = molecular target: T4, Proteasome subunit beta (Trypanosoma cruzi) (UniProt O96673); test: Trypanosoma cruzi proteasome chymotrypsin-like activity (TcProtChymo) assay.; note: in the data most compounds retested in dose-response had high values; assay type: functional; conditions: 9.37 µM
T4 sequence (whole entry): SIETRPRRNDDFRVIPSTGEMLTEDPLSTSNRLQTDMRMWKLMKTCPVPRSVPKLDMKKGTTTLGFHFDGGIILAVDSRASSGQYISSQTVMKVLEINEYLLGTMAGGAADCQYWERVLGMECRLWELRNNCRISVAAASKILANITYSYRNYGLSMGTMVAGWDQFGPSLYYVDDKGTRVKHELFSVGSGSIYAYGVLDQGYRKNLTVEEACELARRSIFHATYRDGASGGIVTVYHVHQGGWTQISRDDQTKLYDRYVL

[9] = species on record: Homo sapiens; test: To identify inhibition of the IFN signalling (Jak-Stat) pathway via expression of an eGFP reporter gene under the control of an IFN-stimulated response element (ISRE) containing MxA promoter.; assay type: functional; conditions: 30 µM
[10] = molecular target: Shiga toxin 2 (Escherichia coli O157:H7) (UniProt P09385+P09386); test: E. coli 0.157:H7 Shiga Toxin SOP - stx2 screening assay; assay type: functional; conditions: 30 µM
[11] = molecular target: T5, Tyrosyl-tRNA synthetase, putative (Trypanosoma cruzi (strain CL Brener)) (UniProt Q4DSP6); test: Trypanosoma cruzi tyrosyl tRNA synthetase (TcYRS) _High Tyrosine SOP; assay type: functional; conditions: 30 µM; note: in the data most compounds retested in dose-response had high values
T5 sequence (whole entry): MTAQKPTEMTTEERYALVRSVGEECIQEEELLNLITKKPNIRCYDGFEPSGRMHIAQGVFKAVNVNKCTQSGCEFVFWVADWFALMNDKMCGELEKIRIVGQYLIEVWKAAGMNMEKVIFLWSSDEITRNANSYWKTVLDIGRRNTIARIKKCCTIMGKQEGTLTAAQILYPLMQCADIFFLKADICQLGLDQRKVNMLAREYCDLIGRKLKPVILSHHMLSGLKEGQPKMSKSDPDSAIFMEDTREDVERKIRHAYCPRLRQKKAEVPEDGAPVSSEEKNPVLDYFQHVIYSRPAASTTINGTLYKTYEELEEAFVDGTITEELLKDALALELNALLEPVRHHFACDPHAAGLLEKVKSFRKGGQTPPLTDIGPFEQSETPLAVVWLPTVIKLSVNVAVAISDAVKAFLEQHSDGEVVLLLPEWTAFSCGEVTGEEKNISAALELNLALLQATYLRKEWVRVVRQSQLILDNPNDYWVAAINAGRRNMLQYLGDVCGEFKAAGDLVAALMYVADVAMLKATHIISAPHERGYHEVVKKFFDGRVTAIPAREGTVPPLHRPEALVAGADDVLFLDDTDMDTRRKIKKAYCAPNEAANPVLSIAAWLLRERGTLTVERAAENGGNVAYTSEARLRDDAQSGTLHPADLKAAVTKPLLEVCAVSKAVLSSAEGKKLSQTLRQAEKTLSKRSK

[12] = molecular target: T5, Tyrosyl-tRNA synthetase, putative (Trypanosoma cruzi (strain CL Brener)); test: Trypanosoma cruzi tyrosyl tRNA synthetase (TcYRS) SOP; assay type: functional; conditions: 30 µM
[13] = molecular target: Chromo domain-containing protein 1 (Saccharomyces cerevisiae (strain ATCC 204508 / S288c) (Baker's yeast)) (UniProt P32657); test: ScCHD-1 Enzyme Inhibition Assay; assay type: functional; conditions: 30 µM; note: in the data most compounds retested in dose-response had high values
Sequence of Chromo domain-containing protein 1 (Saccharomyces cerevisiae (strain ATCC 204508 / S288c) (Baker's yeast)) (P32657 whole entry, the tested form may be a part): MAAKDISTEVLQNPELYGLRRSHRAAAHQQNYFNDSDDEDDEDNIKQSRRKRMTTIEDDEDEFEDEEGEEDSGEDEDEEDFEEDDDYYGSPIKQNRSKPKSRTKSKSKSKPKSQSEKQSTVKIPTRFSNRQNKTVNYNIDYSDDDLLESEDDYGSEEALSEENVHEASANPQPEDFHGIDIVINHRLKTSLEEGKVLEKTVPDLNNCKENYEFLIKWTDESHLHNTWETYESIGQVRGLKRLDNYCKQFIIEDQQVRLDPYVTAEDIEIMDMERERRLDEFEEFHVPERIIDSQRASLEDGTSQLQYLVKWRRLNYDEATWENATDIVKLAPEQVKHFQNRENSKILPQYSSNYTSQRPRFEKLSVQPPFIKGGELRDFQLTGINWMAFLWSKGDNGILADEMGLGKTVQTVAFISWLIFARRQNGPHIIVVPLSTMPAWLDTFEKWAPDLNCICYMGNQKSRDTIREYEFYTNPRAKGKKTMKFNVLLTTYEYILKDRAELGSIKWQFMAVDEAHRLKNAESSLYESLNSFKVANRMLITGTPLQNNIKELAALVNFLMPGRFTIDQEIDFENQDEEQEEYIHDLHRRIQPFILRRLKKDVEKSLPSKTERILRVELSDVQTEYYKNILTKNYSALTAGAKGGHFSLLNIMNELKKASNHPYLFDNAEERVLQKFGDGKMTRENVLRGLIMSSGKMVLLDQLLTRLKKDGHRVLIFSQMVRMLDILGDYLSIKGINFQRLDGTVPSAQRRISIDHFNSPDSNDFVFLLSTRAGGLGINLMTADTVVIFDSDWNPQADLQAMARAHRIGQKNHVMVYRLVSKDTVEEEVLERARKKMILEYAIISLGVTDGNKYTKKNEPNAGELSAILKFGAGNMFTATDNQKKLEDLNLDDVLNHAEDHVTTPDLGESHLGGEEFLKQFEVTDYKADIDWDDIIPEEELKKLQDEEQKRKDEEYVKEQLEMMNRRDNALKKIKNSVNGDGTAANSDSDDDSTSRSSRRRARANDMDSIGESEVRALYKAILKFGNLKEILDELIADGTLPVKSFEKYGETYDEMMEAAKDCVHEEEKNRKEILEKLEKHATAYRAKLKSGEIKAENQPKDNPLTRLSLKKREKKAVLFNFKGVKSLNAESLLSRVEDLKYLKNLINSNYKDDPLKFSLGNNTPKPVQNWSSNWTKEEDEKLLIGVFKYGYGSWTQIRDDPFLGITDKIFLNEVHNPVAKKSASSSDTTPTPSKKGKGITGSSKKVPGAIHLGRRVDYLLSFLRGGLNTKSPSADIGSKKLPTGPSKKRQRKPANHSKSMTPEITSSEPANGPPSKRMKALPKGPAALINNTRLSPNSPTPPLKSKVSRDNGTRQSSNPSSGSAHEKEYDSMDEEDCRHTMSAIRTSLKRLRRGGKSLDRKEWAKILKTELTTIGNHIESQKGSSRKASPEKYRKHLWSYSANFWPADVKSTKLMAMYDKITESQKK

Sequence of Sialic acid-binding Ig-like lectin 9 (Homo sapiens) (Q9Y336 whole entry): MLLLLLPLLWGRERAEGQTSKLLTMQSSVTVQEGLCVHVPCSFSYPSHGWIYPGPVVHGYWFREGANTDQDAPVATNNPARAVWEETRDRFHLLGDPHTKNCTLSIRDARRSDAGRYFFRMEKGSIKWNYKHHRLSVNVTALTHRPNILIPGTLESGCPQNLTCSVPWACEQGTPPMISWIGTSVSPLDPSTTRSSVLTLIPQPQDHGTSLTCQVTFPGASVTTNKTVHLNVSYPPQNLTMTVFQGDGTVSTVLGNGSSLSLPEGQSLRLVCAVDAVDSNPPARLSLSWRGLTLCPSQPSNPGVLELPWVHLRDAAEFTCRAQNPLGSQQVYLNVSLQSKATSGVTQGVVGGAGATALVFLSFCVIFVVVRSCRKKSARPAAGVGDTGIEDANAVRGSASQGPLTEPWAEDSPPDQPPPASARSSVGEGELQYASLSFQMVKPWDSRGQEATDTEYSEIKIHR
Sequence of Protein translocase subunit SecA (Escherichia coli (strain K12)) (P10408 whole entry): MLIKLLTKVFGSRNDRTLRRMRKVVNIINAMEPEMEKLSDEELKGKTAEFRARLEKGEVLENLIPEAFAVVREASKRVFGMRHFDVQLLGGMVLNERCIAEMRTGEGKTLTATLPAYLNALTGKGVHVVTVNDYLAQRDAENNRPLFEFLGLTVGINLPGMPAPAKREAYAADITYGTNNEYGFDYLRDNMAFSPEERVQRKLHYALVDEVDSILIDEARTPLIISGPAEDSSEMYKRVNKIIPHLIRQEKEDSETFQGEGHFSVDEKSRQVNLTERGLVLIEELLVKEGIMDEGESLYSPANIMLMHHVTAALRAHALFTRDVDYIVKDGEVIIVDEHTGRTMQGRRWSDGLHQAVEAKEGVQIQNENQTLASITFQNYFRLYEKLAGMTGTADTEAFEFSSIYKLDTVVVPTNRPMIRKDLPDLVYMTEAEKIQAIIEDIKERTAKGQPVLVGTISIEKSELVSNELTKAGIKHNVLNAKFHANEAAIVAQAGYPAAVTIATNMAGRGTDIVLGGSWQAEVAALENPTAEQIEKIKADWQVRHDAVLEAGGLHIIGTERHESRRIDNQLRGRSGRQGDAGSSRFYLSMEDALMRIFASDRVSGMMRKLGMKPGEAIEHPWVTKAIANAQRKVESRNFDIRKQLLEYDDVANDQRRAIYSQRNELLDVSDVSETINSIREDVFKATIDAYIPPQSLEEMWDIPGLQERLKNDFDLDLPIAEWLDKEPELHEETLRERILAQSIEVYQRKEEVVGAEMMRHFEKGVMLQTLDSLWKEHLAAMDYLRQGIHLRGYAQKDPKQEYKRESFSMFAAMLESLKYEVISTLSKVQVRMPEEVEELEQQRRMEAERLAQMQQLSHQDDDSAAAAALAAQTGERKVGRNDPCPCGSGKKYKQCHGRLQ

Structure (SMILES) | Percent Effect [1] [%] | Percent Effect [2] [%] | Percent Effect [3] [%] | Percent Effect [4] [%] | Percent Effect [5] [%] | Percent Effect [6] [%] | Percent Effect [7] [%] | Percent Effect [8] [%] | Percent Effect [9] [%] | Percent Effect [10] [%] | Percent Effect [11] [%] | Percent Effect [12] [%] | Percent Effect [13] [%]
O=C(C1CCOC1)N1C[C@H]2CN(Cc3ccccn3)C[C@H]2C1 (some centres not stated) | -0.372 | 13.5 | -0.474 | 2.96 | -5.9 | 0.293 | 6.05 | 16.2 | -9.37 | -2.63 | 6.49 | 15.4 | -0.817
COc1ncccc1CN1C[C@@H]2COC[C@]2(COCC2CC2)C1 | -2.06 | 1.33 | 0.116 | 0.466 | 5.34 | -9.23 | 24.5 | 14.4 | 2.6 | -25.1 | 6.35 | 2.56 | -9.86
Cc1cc(CN2C[C@@H]3CCCO[C@@H]3[C@H](Nc3ccccn3)C2)no1 | -6.36 | 8.11 | 1.17 | 2.41 | 16.5 | 1.47 | 4.22 | 7.3 | 2.28 | 10.7 | 5.38 | 16.1 | -5.82
COCC(=O)NC(C)Cc1cccc(OC)c1 (configuration not stated) | -1.72 | 13.2 | -2.52 | 3.57 | 6.63 | 6.77 | -0.383 | 11.5 | 8.48 | 24.3 | 10.3 | 21.9 | -8.88
Cc1ncsc1CN1CC[C@H]2C[C@H](c3ccncn3)O[C@@H]2C1 | 1.18 | 10.4 | 1.35 | 2.98 | -6.01 | -9.57 | 0.645 | 9.4 | 24.2 | 0.203 | 1.06 | 6.41 | -5.8
O=C(c1cccnc1)N1C[C@@H]2CC[C@H](C1)N(Cc1ncc[nH]1)C2 | -1.65 | 16.4 | 2.47 | 9.09 | 6.45 | 5.88 | 5.91 | 11.4 | 7.79 | -0.806 | 7.53 | 15 | -3.77
Cc1ccc(CN2CCC3(CC2)C(=O)N(C)c2ccccc23)s1 | -4.09 | 8.11 | 7.84 | -1.34 | 6.95 | -0.781 | 2.08 | 16.8 | 20.4 | -2.26 | 7.92 | 11 | 5.6
O=C(c1ccc2c(c1)COC2)N1CCC(Nc2ccccc2)CC1 | -4.95 | 7.79 | -0.152 | 5.07 | 13.2 | 5.06 | 1.78 | -4.05 | 25 | 1.98 | 6.8 | 24.4 | -6.83
Cc1nc(C)c(CC(=O)N2C[C@@H]3CC[C@H](C2)N(CC2CCC2)C3)c(=O)[nH]1 | -2.23 | 18.9 | -2.78 | -35.4 | 21.6 | 4.2 | 16.1 | 16.2 | -15.8 | 5.33 | 4.3 | 18.5 | -11.7
